Results published in ChEMBL document CHEMBL4296182, “CO-ADD screening of NIH NCI Diversity Set V”.
For part of these data: Entries with a potency or affinity are not part of this list.

What was measured:
Staphylococcus aureus = experiment: Antibacterial activity against Staphylococcus aureus MRSA ATCC 43300 (CO-ADD:GP_020); MIC in CAMBH media using NBS plates, by Resazurin F(560/590); assay type: functional; conditions: Concentration 20 uM, ASSAY_TEST Inhibition of Bacterial Growth, detection method Resazurin, Fluorescence (ex560/em590), MEDIA CAMHB, plate type 384well, CORNING #3640, time 18 hr
Acinetobacter baumannii = experiment: Antibacterial activity against Acinetobacter baumannii ATCC 19606 (CO-ADD:GN_034); MIC in CAMBH media using NBS plates, by Resazurin F(560/590); assay type: functional; conditions: Concentration 20 uM, ASSAY_TEST Inhibition of Bacterial Growth, detection method Resazurin, Fluorescence (ex560/em590), MEDIA CAMHB, plate type 384well, CORNING #3640, time 18 hr
Escherichia coli = experiment: Antibacterial activity against Escherichia coli ATCC 25922 (CO-ADD:GN_001); MIC in CAMBH media using NBS plates, by Resazurin F(560/590); assay type: functional; conditions: Concentration 20 uM, ASSAY_TEST Inhibition of Bacterial Growth, detection method Resazurin, Fluorescence (ex560/em590), MEDIA CAMHB, plate type 384well, CORNING #3640, time 18 hr
Klebsiella pneumoniae = conditions: Concentration 20 uM; ASSAY_TEST Inhibition of Bacterial Growth; detection method Absorption (OD600); MEDIA CAMHB; plate type 384well; NBS; CORNING #3640; time 18 hr
Candida albicans = conditions: 20 µM
Cryptococcus neoformans = conditions: Concentration 20 uM; ASSAY_TEST Inhibition of Fungal Growth; detection method Resazurin; Absorption (OD600-OD570); plate type 384well; NBS; CORNING #3640

Structure (SMILES) | Inhibition (Staphylococcus aureus) [%] | Inhibition (Acinetobacter baumannii) [%] | Inhibition (Escherichia coli) [%] | Inhibition (Klebsiella pneumoniae) [%] | Inhibition (Candida albicans) [%] | Inhibition (Cryptococcus neoformans) [%]
Cc1nnc(-n2cccc2)s1 | 4.2 | -10.69 | 7.04 | -0.01 | 2.45 | -10.77
COc1cccc(/C=C/c2nccc3ccccc23)c1OC | 13.01 | 1.37 | 11.96 | 0.37 | 0.68 | -13.37
CC1(C)CC(Nc2ccc(Nc3ccccc3)cc2)CC(C)(C)N1 | 6.04 | 9.93 | -3.22 | 10.49 | 1.33 | -0.13
Cc1nc(Nc2ccc(F)cc2)nc(Nc2ccc(F)cc2)c1[N+](=O)[O-] | 16.01 | 5.04 | 5.3 | 11.05 | -2.79 | 0.25
Sc1ncnc2c1cnn2-c1ccccc1 | -0.19 | -10.1 | 15.12 | 7.13 | 16.7 | 30.67
Nc1ccc2c(c1Cl)C(=O)c1ccc(N)c(Cl)c1C2=O | 3.14 | -5.21 | 14.11 | 8.12 | -1.01 | 17.48
O=C1C(Cl)=C(O)C2(Cl)C(Cl)=C(Cl)C12Cl (stereo not given) | 15.05 | 13.34 | 5.55 | 11.98 | 9.34 | -12.02
Cc1ccc(/N=N\c2c(O)ccc3[nH]nnc23)cc1 | -9.42 | -9.08 | 4.02 | 11.98 | 13.2 | -12.82
Oc1ccccc1Nc1ccccn1 | 8.12 | -5.24 | 13.47 | 16.23 | 1.04 | -3.55
Nc1cc([N+](=O)[O-])ccc1N1C(=O)CCCC1=O | 5.36 | 15.02 | -8.9 | 10.57 | 7.24 | -9.22
CCOC(=O)Nc1cc2c(c(N)n1)N=C(c1ccccc1)CN2 | 13.64 | 2.33 | 8.87 | 5.47 | 5.55 | -8.89
COc1cc([N+](=O)[O-])ccc1NC(=O)Oc1ccc(NC(C)=O)cc1 | 1.87 | 5.68 | 0.56 | 4.62 | 0.51 | -16.29
CC(C)NC(=O)c1ccc(C(C)C)cc1 | 10.05 | -9.59 | 11.28 | -3.37 | -0.32 | -8.3
[O-]/[N+](=C\c1ccccc1)CC1(O)CCCCC1 | 12.91 | 10.28 | 21.78 | 2.39 | 5.54 | 9.39
COc1cccc(NC(S)=Nc2ccc(O)cc2)c1 | -0.11 | -11.24 | 8.79 | 5.3 | 8.24 | -9.84
OC1COC(OCc2ccccc2)C(O)C1O (stereo not given) | 21 | -10.71 | 8.16 | 4.56 | 0.34 | -6.82
Cc1cc(=O)n2nc(-c3ccc(C(C)(C)C)cc3)cc2[nH]1 | 15.3 | 0.45 | 6.17 | 14.85 | 4.49 | -5.87
NCCN1CCNCC1 | -1.38 | -9.37 | 9.81 | 11.04 | 1.05 | 4.22
CCCc1cc(=O)oc2c3c(c4c(c12)OC(C)(C)C=C4)OC(C)[C@H](C)[C@@H]3O (stereo not given in full) | 12.64 | -5.36 | 11.63 | 20.98 | 7.97 | -3.22
CN1C=C/C(=C/[N+](=O)[O-])N(C)C1=O | 9.11 | -6.18 | 4.71 | 0.88 | 1.05 | -5.15
CS(=O)(=O)Nc1nc2ccccc2[nH]1 | 10.98 | 4.83 | -1.14 | 15.79 | 3.39 | -3.84
S=C(Nc1ccccc1)c1ccccn1 | 3.41 | -5.82 | 1.02 | 19.37 | 25.9 | -3.26
NC(=O)SCC(=O)Nc1ccccc1C(=O)O | 2.18 | 6.48 | -0.39 | 23.65 | 9.98 | -3.81
c1ccc(/N=N/N2CCOCC2)cc1 | 10.43 | -20.45 | 2.82 | 4.01 | 17.7 | -10.19
CC1=CC2=C(C=O)C(=O)[C@](C)(O)[C@@H](O)C2=CO1 | -0.76 | 11.76 | 8.5 | 9.69 | 4.9 | -12.05

Structure (SMILES) | Inhibition (Staphylococcus aureus) [%] | Inhibition (Acinetobacter baumannii) [%] | Inhibition (Escherichia coli) [%] | Inhibition (Klebsiella pneumoniae) [%] | Inhibition (Candida albicans) [%] | Inhibition (Cryptococcus neoformans) [%]
CCOC(=O)C(=O)C1C(=O)Nc2ccccc21 (stereo not given) | 11.5 | 4.6 | -3.33 | 15.66 | 13.9 | -6.08
NC(=O)c1ccccc1NC(=O)COc1ccc(Cl)cc1 | 16.24 | 7.59 | 9.93 | 7.02 | 1.18 | -8.55
O=C(NC(=S)Nc1cc(Cl)ccc1O)c1cccc(Br)c1 | 15.1 | 1.75 | -0.44 | 14.73 | -2.09 | -0.86
CCc1nc(NC(C)(C)C)c2cnn(-c3ccccc3)c2n1 | 6.25 | 2.78 | 2.08 | 23.15 | 15.4 | -0.88
O=C(/C=C\c1ccc2ccccc2n1)c1cc(Cl)ccc1O | -11.69 | -4.27 | -19.12 | 3.11 | 16.4 | -1.96
Cn1c(=O)c2c(nc(N3CCOCC3)n2C)n(C)c1=O | 9.23 | 6.55 | 2.94 | 9.52 | 2.91 | -9.23
Cc1nc(N)nc(O)c1CCCNc1ccc(CCC2(CCl)OCCO2)cc1 | 17.48 | 2.84 | 11.06 | 8.53 | 1.57 | 3.7
Cc1ccc2c(c1)sc1nncn12 | 15.32 | -15.79 | 12.68 | 5.69 | -0.75 | -11.46
CCC1(CC)C(=O)NC(=S)N=C1N | 2.67 | -4.28 | 12.79 | 14.22 | 7.8 | -2.67
O=c1ccn2c(n1)SC(c1ccccc1)C2 (stereo not given) | 9.54 | 7.52 | 0.87 | 5.49 | 4.6 | -10.89
COC(=O)C1(C)Cc2cc(OC(C)=O)c(OC(C)=O)cc2N1 (stereo not given) | 12.77 | 0.02 | 8.98 | 5.52 | -3.71 | -8.65
O=S1(=O)CSCS(=O)(=O)C1 | -12.69 | -2.62 | -18.14 | 0.72 | 5.55 | 27.89
c1ccc(-c2nc3ccccc3s2)nc1 | 11.77 | -14.54 | 6.85 | 18.93 | 0.91 | -15.52
COCC(O)Cn1ccnc1[N+](=O)[O-] (stereo not given) [MISONIDAZOLE] | -3.32 | 6.49 | 6.97 | 11.9 | 1.35 | -12.64
Cc1ccc(NC(=S)NC(=O)c2ccccc2)cc1NC(=S)NC(=O)c1ccccc1 | 23.47 | -11.72 | 7.94 | 3.93 | -0.27 | 1.39
CCCSc1ncnc2[nH]ncc12 | 4.5 | -9.04 | 5.02 | 27.49 | 6.91 | -5.45
N#CC1C(=O)NC(=O)C(C#N)C12CCCC(C(F)(F)F)C2 (stereo not given) | 7.59 | 8.61 | -6.62 | 4.19 | 1.89 | -0.69
O=C(c1ccccc1)c1ccc(Sc2ccc([N+](=O)[O-])cc2)cc1 | 11.06 | -8.42 | 1.44 | 19.14 | 2.18 | -2.51
CCCc1nc(NC(=O)c2ccccc2)nc(NC(=O)c2ccccc2)n1 | -10.01 | -7.86 | 8.74 | 10.41 | 3.97 | -9.1
CSC1=NC=C(C#N)C2=NC(c3ccc(Cl)cc3)NN12 (stereo not given) | -1.38 | 5.14 | -2.57 | 11.21 | 1.44 | 39.9
N#CC1=CC2CN(Cc3ccccc3)C1C1C(=O)N(c3ccccc3)C(=O)C21 (stereo not given) | -0.51 | 3.07 | -13.61 | 5.72 | 9.06 | 18.01
CCCN(CCC)CC(=O)N1CC(=O)Nc2ccccc21 | -18.07 | -3.41 | -10.49 | 8.75 | 3.75 | -3.68
N=C(N)n1c(N)nc2ccccc2c1=O | -3.84 | 11.96 | 12.39 | 5.57 | 0.23 | -13.19
O=C1c2ccccc2C(=O)c2c1cccc2-n1nnc2ccccc21 | 8.87 | -5.95 | 13.14 | 0.02 | 0.12 | -17.13
O=C(c1ccccc1)C1N=NCC1c1ccc(Cl)cc1 (stereo not given) | 21.05 | 1.64 | 18.84 | 8.27 | 8.01 | -11.46
